Measurements from PubChem BioAssay.
Calls of active or inactive are those of the source. Unless noted, no rule for the calls is given here.

Columns and labels:
[1] = system: Wnt5a (protein binding on small-molecule microarray); assay: small molecules binding Wnt5a protein – biophysical, small-molecule microarray, 635/667 nm fluorescence, primary screen (AID 1142); conditions: 635 nm fluorescence, higher = more signal;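 also: fluorescence read at 667 nm with signal to noise per printed feature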
[2] = ATP-based viability of Huh7 replicon cells – cell-based, CellTiter-Glo luminescence, basal, 48 h, cytotoxicity control for HCV replication inhibitor project, primary screen (AID 1143); conditions: higher = more signal, called active from +8 up or from −8 down;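 also: Huh7 hepatoma cells carrying a hepatitis C replication reporter with no stimulus; test concentration not given here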
[3] = Pseudomonas biofilm growth suppression – PAO1 strain, BacTiter-Glo luminescence, LB-PBS, primary screen (AID 1144); conditions: P. aeruginosa PAO1 biofilm, 12 h, higher = more signal
[4] = basal CRE-LacZ reporter activity in PC12 – cell-based, unstimulated, primary screen (AID 1145); conditions: no forskolin, luminescence, 4.5 h, higher = more signal, called active from +8 up or from −8 down
[5] = forskolin-driven CRE-LacZ activity in PC12 – cell-based, CRE-LacZ reporter, forskolin-stimulated, primary screen (AID 1146); conditions: luminescence, 4.5 h, higher = more signal, called active from +8 up or from −8 down;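 also: PC12 cells with 6xCRE LacZ reporter stimulated by forskolin 10 µM; beta-galactosidase reporter signal reflecting CREB driven transcription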
[6] = molecular target: Streptavidin (Streptomyces avidinii) (UniProt P22629); assay: compounds binding control protein streptavidin – biophysical, small-molecule microarray, 635/667 nm fluorescence, artefact control for SMM compound annotation, primary screen (AID 1147); conditions: higher = more signal;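 also: signal reflects streptavidin binding to arrayed compounds as a control protein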
[7] = probe aInhba binding on compound microarray – biochemical, small-molecule microarray, 635/667 nm fluorescence, primary screen (AID 1148); conditions: higher = more signal;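 also: score merges 667nm spot fluorescence with signal-to-noise for antibody binding to printed compounds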
Torsin-1A (Homo sapiens) [8] = molecular target: Torsin-1A (Homo sapiens) (UniProt O14656); assay: TOR1A wild-type binding on microarray – cell lysate, small-molecule microarray, lysate, 635/667 nm, primary screen (AID 1149); conditions: COS7 hTOR1A-WT lysate, 635 nm fluorescence, higher = more signal
Torsin-1A (Homo sapiens) [9] = molecular target: Torsin-1A (Homo sapiens) (UniProt O14656); assay: torsin A mutant lysate binding on microarrays – cell lysate, small-molecule microarray, COS7 lysate, 635/667 nm fluorescence, primary screen (AID 1150); conditions: COS7 hTOR1A mutant lysate, 635 nm fluorescence, higher = more signal;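 also: score pools 667 nm emission and signal to noise measuring lysate protein binding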
[10] = system: Sonic hedgehog protein (Shh); assay: Sonic hedgehog microarray binding compounds – biochemical, small-molecule microarray, 635/667 nm fluorescence, primary screen (AID 1151); conditions: 635 nm fluorescence, higher = more signal;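 also: Shh protein binding to compounds spotted on small-molecule microarray slides; score combines spot fluorescence intensity with signal-to-noise across triplicate slides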

Torsin-1A (Homo sapiens), sequence (O14656 whole entry, looked up): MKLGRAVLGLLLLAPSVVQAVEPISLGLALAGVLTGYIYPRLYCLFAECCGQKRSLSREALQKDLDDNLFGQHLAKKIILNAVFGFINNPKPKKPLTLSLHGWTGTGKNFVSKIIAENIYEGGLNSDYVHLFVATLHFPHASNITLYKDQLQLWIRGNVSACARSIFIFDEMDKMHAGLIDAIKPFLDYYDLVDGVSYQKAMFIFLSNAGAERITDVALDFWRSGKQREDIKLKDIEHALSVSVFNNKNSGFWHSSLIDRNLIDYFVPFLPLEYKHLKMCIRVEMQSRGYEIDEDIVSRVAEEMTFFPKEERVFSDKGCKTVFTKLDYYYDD
Streptavidin (Streptomyces avidinii), sequence (P22629 whole entry, looked up): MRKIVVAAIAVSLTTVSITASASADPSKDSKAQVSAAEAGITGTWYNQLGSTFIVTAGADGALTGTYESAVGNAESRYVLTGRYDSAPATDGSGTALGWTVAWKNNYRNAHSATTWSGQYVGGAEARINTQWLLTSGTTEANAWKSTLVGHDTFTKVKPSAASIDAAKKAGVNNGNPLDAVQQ

SMILES | composite z-score [1] | z-score [2] | z-score [3] | z-score [4] | z-score [5] | composite z-score [6] | composite z-score [7] | composite z-score (Torsin-1A (Homo sapiens) [8]) | composite z-score (Torsin-1A (Homo sapiens) [9]) | composite z-score [10]
COC(=O)[C@H]1[C@@H]2COc3ccccc3[C@H]2N[C@H]1C(=O)OC | -0.0215 | 0.508 (inactive) | -0.411 (inactive) | 2.13 (inactive) | -0.827 (inactive) | -0.142 | -0.118 | 0.425 | 0.775 | 0.264
O=C1O[C@H](c2ccccc2)[C@H](c2ccccc2)N2[C@H]1[C@@H](C(=O)Nc1nc3ccccc3s1)[C@]1(C(=O)Nc3ccc(C#CC4(O)CCCCCC4)cc31)[C@H]2c1ccc(O)cc1 | 0.328 | -0.859 (inactive) | -0.781 (inactive) | 0.802 (inactive) | 0.3 (inactive) | 1.34 | 0.293 | 0.417 | 0.164 | 1.82
CO[C@H]1O[C@H](CO)[C@@H](OC(=O)Nc2ccc3c(c2)OCO3)[C@H](OC(=O)Nc2ccccc2)[C@@H]1OC(=O)Nc1ccccc1 | 0.743 | -3.5 (inactive) | -0.22 (inactive) | 0.605 (inactive) | -1.49 (inactive) | 0.327 | 0.0398 | 0.491 | 1.09 | 1.12
O=C1c2ccccc2[C@@]2(Cc3ccccc3N(CC(F)(F)F)C2=O)[C@H](c2ccc(CO)cc2)N1C1CCCCC1 | 0.327 | -0.323 (inactive) | 0.00188 (inactive) | -0.168 (inactive) | -0.838 (inactive) | -0.256 | 0.207 | 0.17 | -0.309 | 0.522
[N-]=[N+]=NCc1ccccc1C[C@@]1(C(=O)O)N=C(c2ccc(OCCCO)cc2)O[C@@H]1c1ccccc1N=[N+]=[N-] | -0.0964 | -2.2 (inactive) | -0.439 (inactive) | 0.488 (inactive) | 0.142 (inactive) | 0.312 | 0.0073 | 0.0819 | 0.0245 | -0.165
C=CC[C@]1(C(=O)NCC(O)CO)N=C(c2ccc(OCCCO)cc2)O[C@H]1c1ccccc1 (some centres undefined) | 0.621 | -0.371 (inactive) |  | 1.37 (inactive) | -0.804 (inactive) | 0.0012 | -0.146 | 2.71 | 3.09 | -0.559
CCCC=C(CCC)[C@@H](NC(=O)c1ccccc1)c1ccccc1 | -0.149 | -1.26 (inactive) | 0.202 (inactive) | -0.561 (inactive) | 1.28 (inactive) | 0.405 | 0.0968 | -0.106 | -0.0692 | -0.289
